Reference: ChEMBL document CHEMBL4513146, “CO-ADD screening of Karazin Kharkiv National University (Ukraine) compounds”
Entries with a potency or affinity are not part of this list.

System: Staphylococcus aureus
Settings: Concentration 32 ug.mL-1;; ASSAY_TEST Inhibition of Bacterial Growth; detection method Absorption (OD600); MEDIA CAMHB; plate type 384well; NBS; CORNING #3640; time 18 hr

Compound | Inhibition [%]
Cc1ccc(Sc2nccn3c(=O)n(CC(=O)Nc4ccccc4Br)nc23)c(C)c1 | -0.81
CCc1nnc2c(S(=O)(=O)N(Cc3cccc(C)c3)c3ccc(Cl)cc3)cccn12 | 8.39
Cc1cc(C)cc(NC(=O)Cn2nc3c(Sc4cccc(C)c4)nc4ccccc4n3c2=O)c1 | 1.17
CCOc1ccc(-n2ccn3c(SCC(=O)c4c(C)[nH]c5ccccc45)nnc3c2=O)cc1 | -0.13
O=C(CSc1nnc2c(=O)n(-c3ccccc3)ccn12)c1ccc(F)cc1 | 16.24
Cc1cc2nn(CC(=O)Nc3ccc(C)c(F)c3)c(=O)n2c(Nc2ccc(C)c(F)c2)n1 | 6.9
Cc1ccc(NC(=O)Cn2nc3c4c5c(sc4ncn3c2=O)CCCC5)c(Cl)c1 | -4.74
Cc1c(Cl)cccc1-n1ccn2c(=O)n(Cc3cccc(Cl)c3)nc2c1=O | 7.64
Cc1ccc(-c2cc3c4nn(CC(=O)N5CCN(c6ccc(F)cc6)CC5)c(=O)n4ccn3n2)cc1C | 6.16
O=C(Cn1nc2ccc(-c3ccccc3)nn2c1=O)Nc1ccc(F)cc1 | 1.63
Cc1ccc(CNC(=O)CSc2nnc3c4cc(-c5ccc(C)cc5)nn4ccn23)cc1 | 9.17
Cc1nnc2ccc(S(=O)(=O)N(Cc3cccc(F)c3)c3ccc(Cl)cc3)cn12 | 9.42
CCOc1ccc(-n2ccn3c(SCC(=O)c4ccc(C)cc4)nnc3c2=O)cc1 | 16.97
COc1cccc(NC(=O)Cn2nc3c(Oc4cccc(OC)c4)nccn3c2=O)c1 | -17.16
O=S(=O)(c1ccc2nncn2c1)N(Cc1cccc(Cl)c1)c1ccc2c(c1)OCO2 | 4.03
CCCCN(C)c1ccc2nnc(CCc3nc(-c4cccc(Br)c4)no3)n2n1 | 7.62
CSc1cccc(NC(=O)Cn2nc3c(N4CCCC(C)C4)nccn3c2=O)c1 (stereo not drawn) | -21.6
O=C(CSc1nnc2c3cc(-c4ccc(F)cc4)nn3ccn12)NCc1ccccc1 | -2.17
Cc1cc2nn(CC(=O)Nc3cc(F)ccc3C)c(=O)n2c(Nc2ccc(C)c(F)c2)n1 | 2.63
O=C(CSc1nnc2c(=O)n(-c3ccccc3)ccn12)Nc1cccc(F)c1 | 13

Compound | Inhibition [%]
Cc1ccc(-n2ccn3c(=O)n(Cc4ccccc4F)nc3c2=O)cc1C | 8.2
Cc1ccc(NC(=O)Cn2nc3ccc(-c4ccc(Cl)cc4)nn3c2=O)cc1F | 3.27
COc1cccc(Oc2nccn3c(=O)n(CC(=O)NCc4ccc(SC)cc4)nc23)c1 | 10.98
Cc1ccc(Sc2nccn3c(=O)n(CC(=O)Nc4cccc(Br)c4)nc23)c(C)c1 | -7.2
CCOC(=O)c1ccccc1NC(=O)Cn1nc2c(Oc3cccc(C)c3C)nccn2c1=O | 5.11
N#CCSc1nnc2c(=O)n(-c3ccc(Br)cc3)ccn12 | 14.93
Cc1ccccc1NC(=O)Cn1nc2ccc(SC3CCCCC3)nn2c1=O | 2.21
Cc1cccc(C)c1NC(=O)Cn1nc2ccc(SCc3ccc(Cl)cc3)nn2c1=O | -3.66
Cc1ccc(Oc2nccn3c(=O)n(CC(=O)N4CCN(c5ccc(F)cc5)CC4)nc23)cc1 | 10.18
CCOC(=O)c1ccc(NC(=O)Cn2nc3c(Oc4ccccc4)nccn3c2=O)cc1 | -0.24
CCc1ccc(NC(=O)Cn2nc3cc(C)nc(Nc4ccc(F)c(C)c4)n3c2=O)cc1 | 4.65
CC(C)CCNC(=O)Cn1nc2n(Cc3ccco3)c(=O)c3sccc3n2c1=O | 8.27
CCOc1ccc(NC(=O)Cn2nc3ccc(SCc4ccc(Cl)cc4)nn3c2=O)cc1 | 5.28
COc1cccc(Oc2nccn3c(=O)n(CC(=O)Nc4cc(F)ccc4F)nc23)c1 | 10.86
Cc1ccc(CNC(=O)Cn2nc3ccc(SCc4ccc(Cl)cc4)nn3c2=O)cc1 | 11.66
Cc1cc2nn(CC(=O)Nc3cccc(C)c3C)c(=O)n2c(Nc2ccc(C)c(F)c2)n1 | 9.25
COc1ccc(NC(=O)Cn2nc3ccc(-c4ccc(Cl)cc4)nn3c2=O)cc1 | 8.85
Cc1nnc2ccc(S(=O)(=O)N(Cc3ccc(F)cc3)c3ccc4c(c3)OCO4)cn12 | 6.11
COc1ccc(CNC(=O)Cn2nc3c4cc(-c5ccc(C)c(C)c5)nn4ccn3c2=O)cc1 | 6.21

System: Escherichia coli
Settings: Concentration 32 ug.mL-1;; ASSAY_TEST Inhibition of Bacterial Growth; detection method Absorption (OD600); MEDIA CAMHB; plate type 384well; NBS; CORNING #3640; time 18 hr

Compound | Inhibition [%]
Cc1ccc(Sc2nccn3c(=O)n(CC(=O)Nc4ccccc4Br)nc23)c(C)c1 | -13.84
CCc1nnc2c(S(=O)(=O)N(Cc3cccc(C)c3)c3ccc(Cl)cc3)cccn12 | 0.27
Cc1cc(C)cc(NC(=O)Cn2nc3c(Sc4cccc(C)c4)nc4ccccc4n3c2=O)c1 | 2.96
CCOc1ccc(-n2ccn3c(SCC(=O)c4c(C)[nH]c5ccccc45)nnc3c2=O)cc1 | -15.25
O=C(CSc1nnc2c(=O)n(-c3ccccc3)ccn12)c1ccc(F)cc1 | -2
Cc1cc2nn(CC(=O)Nc3ccc(C)c(F)c3)c(=O)n2c(Nc2ccc(C)c(F)c2)n1 | -1.96
Cc1ccc(NC(=O)Cn2nc3c4c5c(sc4ncn3c2=O)CCCC5)c(Cl)c1 | -9.07
Cc1c(Cl)cccc1-n1ccn2c(=O)n(Cc3cccc(Cl)c3)nc2c1=O | -4.76
Cc1ccc(-c2cc3c4nn(CC(=O)N5CCN(c6ccc(F)cc6)CC5)c(=O)n4ccn3n2)cc1C | 1.43
O=C(Cn1nc2ccc(-c3ccccc3)nn2c1=O)Nc1ccc(F)cc1 | -4.86
Cc1ccc(CNC(=O)CSc2nnc3c4cc(-c5ccc(C)cc5)nn4ccn23)cc1 | 0.59
Cc1nnc2ccc(S(=O)(=O)N(Cc3cccc(F)c3)c3ccc(Cl)cc3)cn12 | -6.55
CCOc1ccc(-n2ccn3c(SCC(=O)c4ccc(C)cc4)nnc3c2=O)cc1 | -1.19
COc1cccc(NC(=O)Cn2nc3c(Oc4cccc(OC)c4)nccn3c2=O)c1 | 2.27
O=S(=O)(c1ccc2nncn2c1)N(Cc1cccc(Cl)c1)c1ccc2c(c1)OCO2 | -10.92
CCCCN(C)c1ccc2nnc(CCc3nc(-c4cccc(Br)c4)no3)n2n1 | -1.77
CSc1cccc(NC(=O)Cn2nc3c(N4CCCC(C)C4)nccn3c2=O)c1 (stereo not drawn) | -14.98
O=C(CSc1nnc2c3cc(-c4ccc(F)cc4)nn3ccn12)NCc1ccccc1 | -6.24
Cc1cc2nn(CC(=O)Nc3cc(F)ccc3C)c(=O)n2c(Nc2ccc(C)c(F)c2)n1 | -8.01
O=C(CSc1nnc2c(=O)n(-c3ccccc3)ccn12)Nc1cccc(F)c1 | -3.48

Compound | Inhibition [%]
Cc1ccc(-n2ccn3c(=O)n(Cc4ccccc4F)nc3c2=O)cc1C | -3.66
Cc1ccc(NC(=O)Cn2nc3ccc(-c4ccc(Cl)cc4)nn3c2=O)cc1F | -3.59
COc1cccc(Oc2nccn3c(=O)n(CC(=O)NCc4ccc(SC)cc4)nc23)c1 | 2.64
Cc1ccc(Sc2nccn3c(=O)n(CC(=O)Nc4cccc(Br)c4)nc23)c(C)c1 | -13.08
CCOC(=O)c1ccccc1NC(=O)Cn1nc2c(Oc3cccc(C)c3C)nccn2c1=O | -6.35
N#CCSc1nnc2c(=O)n(-c3ccc(Br)cc3)ccn12 | -0.38
Cc1ccccc1NC(=O)Cn1nc2ccc(SC3CCCCC3)nn2c1=O | -7.39
Cc1cccc(C)c1NC(=O)Cn1nc2ccc(SCc3ccc(Cl)cc3)nn2c1=O | -13.3
Cc1ccc(Oc2nccn3c(=O)n(CC(=O)N4CCN(c5ccc(F)cc5)CC4)nc23)cc1 | 1.45
CCOC(=O)c1ccc(NC(=O)Cn2nc3c(Oc4ccccc4)nccn3c2=O)cc1 | -4.26
CCc1ccc(NC(=O)Cn2nc3cc(C)nc(Nc4ccc(F)c(C)c4)n3c2=O)cc1 | -6.45
CC(C)CCNC(=O)Cn1nc2n(Cc3ccco3)c(=O)c3sccc3n2c1=O | 0.93
CCOc1ccc(NC(=O)Cn2nc3ccc(SCc4ccc(Cl)cc4)nn3c2=O)cc1 | -5.7
COc1cccc(Oc2nccn3c(=O)n(CC(=O)Nc4cc(F)ccc4F)nc23)c1 | -7.76
Cc1ccc(CNC(=O)Cn2nc3ccc(SCc4ccc(Cl)cc4)nn3c2=O)cc1 | -2.92
Cc1cc2nn(CC(=O)Nc3cccc(C)c3C)c(=O)n2c(Nc2ccc(C)c(F)c2)n1 | -3.18
COc1ccc(NC(=O)Cn2nc3ccc(-c4ccc(Cl)cc4)nn3c2=O)cc1 | -4.11
Cc1nnc2ccc(S(=O)(=O)N(Cc3ccc(F)cc3)c3ccc4c(c3)OCO4)cn12 | -4.59
COc1ccc(CNC(=O)Cn2nc3c4cc(-c5ccc(C)c(C)c5)nn4ccn3c2=O)cc1 | 2.95
